Compounds without any hit were thinned out: in the full panel of roughly 83,000, 20% have a hit.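 Note: values are percent growth. 100 is the growth of untreated cells, values between 100 and 0 indicate rising inhibition; between -100 and 0 indicates cell death.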 Values without a mark were called inactive. Calls of active or inactive are those of the source. How the source made its calls: active means growth percent below 10; inactive means the rest.
Experiments:
Assay in all cases: NCI-60 one-dose screen, 48 h (100 = growth as untreated, 0 = no growth, -100 = all killed)
Conditions in all cases: 10 µM unless noted
SK-MEL-2 melanoma = tested on: SK-MEL-2 melanoma
EKVX NSCLC = tested on: EKVX NSCLC
SN12C renal = tested on: SN12C renal
UO-31 renal = tested on: UO-31 renal
TK-10 renal = tested on: TK-10 renal
ACHN renal = tested on: ACHN renal
CAKI-1 renal = tested on: CAKI-1 renal
CCRF-CEM leukemia = tested on: CCRF-CEM leukemia
MOLT-4 leukemia = tested on: MOLT-4 leukemia
OVCAR-8 ovarian = tested on: OVCAR-8 ovarian
OVCAR-5 ovarian = tested on: OVCAR-5 ovarian
OVCAR-4 ovarian = tested on: OVCAR-4 ovarian
SK-OV-3 ovarian = tested on: SK-OV-3 ovarian
IGROV1 ovarian = tested on: IGROV1 ovarian
OVCAR-3 ovarian = tested on: OVCAR-3 ovarian
HS 578T breast = tested on: HS 578T breast
NCI/ADR-RES ovarian = tested on: NCI/ADR-RES ovarian
RPMI-8226 leukemia = tested on: RPMI-8226 leukemia
A498 renal = tested on: A498 renal
SR leukemia = tested on: SR leukemia

| SMILES | growth (SK-MEL-2 melanoma) | growth (EKVX NSCLC) | growth (SN12C renal) | growth (UO-31 renal) | growth (TK-10 renal) | growth (ACHN renal) | growth (CAKI-1 renal) | growth (CCRF-CEM leukemia) | growth (MOLT-4 leukemia) | growth (OVCAR-8 ovarian) | growth (OVCAR-5 ovarian) | growth (OVCAR-4 ovarian) | growth (SK-OV-3 ovarian) | growth (IGROV1 ovarian) | growth (OVCAR-3 ovarian) | growth (HS 578T breast) | growth (NCI/ADR-RES ovarian) | growth (RPMI-8226 leukemia) | growth (A498 renal) | growth (SR leukemia) |
| --- | --- | --- | --- | --- | --- | --- | --- | --- | --- | --- | --- | --- | --- | --- | --- | --- | --- | --- | --- | --- |
| N#C/C(=C\c1ccc(Br)cc1)n1nnc2cccc(F)c21 | 22.3% | 61.8% | 4.62% (active) | 2.69% (active) | 15.6% | 20.2% | 18.2% | -2.73% (active) | 1.33% (active) | 8.42% (active) | 10.5% | 17.5% | 78.3% | 4.13% (active) | -31.5% (active) | -11.1% (active) | 3.27% (active) |  |  |  |
| COc1ccc(/C=C\c2nc3ccccc3s2)cc1OP(=O)(O)O | 22.2% | 76.8% | 55.4% | 51.5% | 90.3% | 56.9% | 38.5% | 16.8% | 26.3% | 40.2% | 75.4% | 72.6% | 84.2% | 37.9% | 0.859% (active) | 14.8% | 14.4% | 22.7% |  |  |
| O=C(O)/C=C\C(=O)N1C/C(=C\c2ccccc2Cl)C(=O)/C(=C/c2ccccc2Cl)C1 | 37% | 40.1% | -30.7% (active) | -64.9% (active) | 0.472% (active) | 20.3% | 0.997% (active) | 3.66% (active) | 4.86% (active) | 4.98% (active) | 2.41% (active) |  |  | 1.94% (active) | -37.7% (active) | 47.1% | 4.6% (active) | 3.9% (active) |  |  |
| [O-][n+]1ccccc1CCN(O)CCc1cccc[n+]1[O-] | 92.9% | 99.4% | 105% | 75.5% | 104% | 95.8% | 94.7% | 99.5% | 98% | 101% | 97.7% | 107% | 101% | 106% | 106% | 94.5% | 99.8% | 102% |  |  |
| CC(=O)OCCCCCNc1ccccc1 | 102% | 104% | 103% | 88.1% | 107% | 101% | 95.7% | 103% | 91.3% | 108% | 97.5% | 92.8% | 109% | 118% | 105% | 107% | 102% | 111% |  |  |
| O=C1/C(=C\c2cn(Cc3ccccc3)c3ccc(Br)cc23)c2ccccc2N1c1c(Cl)cccc1Cl | 101% | 89.2% | 97.7% | 87.3% | 102% | 104% | 83% | 96.8% | 95.8% | 98% | 99% | 91.9% | 101% | 105% | 119% | 110% |  |  |  |  |
| CN(C)CCCn1c2c(c3ccc(-c4ccn[nH]4)cc3c1=O)C(=O)c1ccccc1-2 | 121% | 34.2% | 5.41% (active) | 25.5% | 54.4% | -28.9% (active) |  | 0.484% (active) | -0.72% (active) | 23.7% | 59.2% | 77.9% | 23.5% | 41.2% | 66.9% | 68.6% | 50.3% | -0.979% (active) | 52.4% | -1.12% (active) |
| Cc1c(C(=O)NO)sc2ncnc(Nc3ccc(NC(=S)Nc4ccccc4)cc3)c12 | 104% | 93.6% | 101% | 85.1% | 106% | 105% | 96.6% |  | 111% | 103% | 103% | 105% | 121% | 112% | 111% | 105% | 99.6% |  |  | 110% |
| C=CCn1c(SCC(=O)Nc2ccc(C(=O)/C=C/c3cc(OC)c(OC)c(OC)c3)cc2)nnc1-c1cc(OC)c(OC)c(OC)c1 | 80.9% | 51.8% | 33.8% | 42% | 87.3% | 37.8% |  | 1.85% (active) | 12.3% | 28.4% | 95% | 55.2% | 76.5% | 22.2% | -21% (active) | 69% | 73% | -32.3% (active) | 55.8% | -5.4% (active) |
| C=C(C)[C@@H]1CC[C@]2(C(=O)N3CCN(C)CC3)CC[C@]3(C)[C@H](CC[C@@H]4[C@@]5(C)CCC(=O)C(C)(C)[C@@H]5CC[C@]43C)[C@@H]12 | 92.1% | 96.3% | 75.7% | 66.7% | 102% | 77.4% | 93.5% |  | 51.6% | 87.1% | 92.5% | 83.5% | 104% | 89.2% | 74% | 95.3% | 74.6% | 78.1% |  | -12.1% (active) |
| COc1cc(CCNc2nc3cc(N)cc(N)c3nc2-c2ccccc2)cc(OC)c1 | -3.81% (active) | 57.6% | -77.7% (active) | 39% | 104% | 52.3% | 184% |  | -66.5% (active) | -22.2% (active) | 13.4% | -94.9% (active) | 82.3% | 27.8% | -66.2% (active) | -70.5% (active) | 39.1% | -39.6% (active) |  |  |
| C=C1C(=O)O[C@H]2[C@H]1CC/C(COC(=O)/C=C/c1c[nH]c3ccccc13)=C\CC[C@@]1(C)O[C@@H]21 | -83.7% (active) | -41.4% (active) | -54% (active) | -100% (active) | -99.2% (active) | -100% (active) |  | 2.46% (active) | 5.13% (active) | -34.4% (active) | -42.1% (active) | -91.9% (active) | 50.8% | -69.7% (active) | -91.5% (active) | -6.76% (active) | -26.9% (active) |  | -98.8% (active) | -19.7% (active) |
| OC(c1ccccc1)c1ccccn1 (centres undefined) | 104% | 98.8% | 99.6% | 93.1% | 99.3% | 108% |  | 88.7% | 96.8% | 95.9% | 108% | 116% | 92% | 106% | 105% | 91% | 110% |  | 98.5% | 99.1% |
| CCCCCCCCOc1ccc(/C=N/Nc2cc(C)nc3ccc(Cl)cc23)cc1 | 95.6% | 55.7% | -82.4% (active) | 79.2% | -35.7% (active) | -1.15% (active) | 41.6% |  | -14.1% (active) | -34.3% (active) | 27.1% | -69.7% (active) | 90.3% | -84.6% (active) | -93.1% (active) | 46.9% | -22% (active) | -3.13% (active) |  | -23.3% (active) |
| FC(F)(F)c1cccc(Nc2ccccc2)c1 | 88.7% | 101% | 101% | 97.6% | 94% | 99.6% | 97.5% |  | 89.9% | 101% | 95.4% | 108% | 119% | 102% | 118% | 105% | 96.2% | 104% |  | 88.2% |
| COc1ccc(C(=O)/C=C/c2ccc(OCc3ccccc3)c(OC)c2)cc1OC | 83.5% | 54.7% | 61.1% | 43.8% | 48.4% | 79.8% | 55.5% |  | 44.8% | 17.4% | 107% |  | 91% | 84.3% | 10.3% | 94.7% |  | -3.1% (active) |  | 11.2% |
| CC1(C)NCCC[C@]2(C)[C@H]3CC=C4[C@@H]5C[C@@](C)(CO)CC[C@]5(C)CC[C@@]4(C)[C@]3(C)CC[C@@H]12 | 48.4% | 86.5% | 62.1% | 69.3% | 63.3% | 54.3% | 76.7% |  | 33.8% | 83.4% | 83.3% | 60.8% | 93.1% | 56.7% | 72.4% | 52.7% | 74.2% | 20.1% |  | -1.3% (active) |
| O=C(OC(OC(=O)c1cc(Cl)cc(Cl)c1)c1cccc2ccccc12)c1ccccc1 (centres undefined) | 91.1% | 97.7% | 97.5% | 75.6% | 90.7% | 102% |  | 93.6% | 103% | 93.7% |  | 103% | 101% | 96.5% | 97.6% | 98.2% | 99.7% | 98% | 84.8% | 94.5% |
| COc1ccc2c(c1)c(CC(=O)NCCOCCOCC(=O)Nc1ccc(OC)c(C(N)=O)c1O)c(C)n2C(=O)c1ccc(Cl)cc1 | 89% | 94.4% | 101% | 74.4% | 100% | 109% |  | 107% | 74.7% | 90.3% | 112% | 93.7% | 109% | 93.9% | 103% | 105% | 91.6% | 96.9% | 86.6% | 90.2% |
| CCOC(=O)c1c(C)nc2c(c1N)C(=O)C(=O)N2Cc1ccc(C(F)(F)F)cc1 | 77% | 79.5% | 74.1% | 54.1% | 107% | 69.7% |  | 39.4% | 60.1% | 63.3% | 91.7% | 69.3% | 82.9% | 62.5% | 18% | 65.7% | 17.7% | 27.2% | 72.6% | 23.3% |
| NC(=S)N/N=C(/c1ccccc1)c1ccccc1N | 103% | 66.1% | 85% | 62.8% | 103% | 90.6% | 80.9% |  | 52.7% | 64.7% | 94.8% | 78.5% | 108% | 40.1% | 50.7% | 97.2% | 74.2% | 72.6% |  |  |
| C=C1C(=O)O[C@H]2[C@H]1CC/C(COC(=O)CCCCCC(=O)OC/C1=C/CC[C@@]3(C)O[C@H]3[C@H]3OC(=O)C(=C)[C@@H]3CC1)=C\CC[C@@]1(C)O[C@@H]21 | 55.7% | 19.9% | 0.951% (active) | -32.1% (active) | 7.18% (active) | -25.7% (active) |  | 4.16% (active) | 0.768% (active) | 12.2% | 51.2% | 37.2% | 94.6% | 7.45% (active) | 1.8% (active) | 18.7% | 46.9% | 1.08% (active) | 90.5% | 3.39% (active) |
| CCCCCCCC(=O)Nc1nc2[nH]c(CN3CCN(Cc4cccc(I)c4)CC3)c(CN3CCN(Cc4cccc(I)c4)CC3)c2c(=O)[nH]1 | -34% (active) | -44.5% (active) | -87.3% (active) | -99.9% (active) | -91.9% (active) | -98.9% (active) |  | 1.17% (active) | -36% (active) | -49.6% (active) | -66.1% (active) | -89.8% (active) | -69.8% (active) | -74% (active) | -95.8% (active) | -40.9% (active) | -51.1% (active) | -22.5% (active) | 45.5% | -43.4% (active) |
| CCCC1C(C(=O)OCC)=C(N)Oc2cc(O)ccc21 (centres undefined) | 99% | 80.6% | 103% | 70.7% | 105% | 94.1% |  | 99.7% | 89% | 107% | 108% | 89.3% | 88.3% | 76.4% | 96.6% | 101% | 94.3% | 98.5% | 109% | 90.1% |

Reference: PubChem BioAssay (NCI)
